Key:
Details in all cases: concentration: 1 μM, replicates: in singlicate; n = 1
[1] = system: FLT3-autoinhibited
[2] = system: FLT3
[3] = system: FLT4
[4] = system: FRK
[5] = system: FYN
[6] = system: GAK
[7] = system: T1, GCN2(Kin.Dom.2,S808G)
T1 construct: gene EIF2AK4

[8] = system: GRK1
[9] = system: T2, GRK2
T2 construct: gene ADRBK1

[10] = system: T3, GRK3
T3 construct: gene ADRBK2

[11] = system: GRK4
[12] = system: GRK7
[13] = system: GSK3A
[14] = system: GSK3B
[15] = system: T4, HASPIN
T4 construct: gene GSG2

[16] = system: HCK
[17] = system: HIPK1
[18] = system: HIPK2
[19] = system: HIPK3
[20] = system: HIPK4
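Note: KINOMEscan kinase panel screen.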

Compound	%Inh [1]	%Inh [2]	%Inh [3]	%Inh [4]	%Inh [5]	%Inh [6]	%Inh [7]	%Inh [8]	%Inh [9]	%Inh [10]	%Inh [11]	%Inh [12]	%Inh [13]	%Inh [14]	%Inh [15]	%Inh [16]	%Inh [17]	%Inh [18]	%Inh [19]	%Inh [20]
Cc1cccc(Cn2ccn3c(=O)cc(N4CCOCC4)nc23)c1 [GSK2297542]	2%	11%	0%	7%	21%	20%	6%	0%	0%	16%	0%	0%	10%	3%	0%	0%	28%	0%	30%	15%
NS(=O)(=O)CCc1cccc(Nc2nccc(-c3c(-c4cccc(NC(=O)c5c(F)cccc5F)c4)nn4ccccc34)n2)c1 [GSK336735]	11%	98.9%	99.2%	97.2%	96.7%	28%	87%	0%	0%	89%	43%	12%	20%	6%	0%	98.9%	0%	0%	8%	25%
CC(=O)Nc1ccc(COc2ccc(Nc3ccnc4cc(-c5ccccn5)ccc34)cc2)cc1.Cl [GW440148]	38%	98%	99.9%	0%	47%	8%	0%	0%	0%	17%	0%	0%	34%	12%	13%	52%	0%	0%	12%	7%
COc1ccc(S(=O)(=O)NC2CCN(c3cc(C)nc(Nc4cccc(C#N)c4)n3)CC2)cc1.O=C(O)C(F)(F)F [GSK1653539]	0%	0%	2%	0%	0%	0%	0%	0%	0%	0%	0%	0%	6%	0%	22%	0%	0%	0%	4%	0%
O=C(Nc1cccc(-c2nn3ncccc3c2-c2ccnc(Nc3cccc(C(F)(F)F)c3)n2)c1)c1c(F)cccc1F [GSK299495]	0%	41%	40%	88%	62%	1%	8%	6%	0%	33%	2%	0%	0%	18%	2%	98.1%	0%	0%	1%	0%
O=C(NCCNc1ccnc(Nc2ccc(F)cc2)n1)Nc1ccccc1F [GSK1379880]	0%	0%	0%	0%	28%	0%	3%	0%	0%	23%	0%	0%	2%	0%	0%	0%	0%	0%	19%	0%
COc1ccc(Nc2nccc(N3CCC(NC(=O)Nc4cc(C)ccc4C)C3)n2)cc1 (centres unmarked) [GSK1379741]	0%	0%	1%	0%	2%	9%	0%	0%	0%	0%	0%	0%	0%	18%	0%	0%	0%	0%	16%	0%
O=C(c1ccc(-c2cc(-c3c[nH]nc3-c3ccccn3)ccn2)cc1)N1CCOCC1 [GW812171]	0%	1%	0%	0%	0%	34%	0%	26%	0%	20%	14%	0%	8%	7%	0%	36%	36%	0%	6%	7%
Fc1ccc(-c2ncn(CCCN3CCOCC3)c2-c2cccnc2)cc1 [SB-211743]	0%	9%	0%	0%	0%	2%	8%	16%	0%	7%	14%	0%	24%	20%	41%	34%	38%	0%	18%	4%
CCc1ccnc(/C=C/c2n[nH]c3cc(Sc4ccccc4C(=O)NC)ccc23)c1	7%	19%	99.9%	17%	0%	0%	18%	2%	18%	7%	2%	0%	2%	6%	11%	0%	3%	0%	6%	15%
